Measurements published in PubChem BioAssay (NCI).
Compounds without any hit were thinned out: in the full panel of roughly 83,000, 20% have a hit.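 Single-concentration screen, 48 h exposure, 96-well plates. Endpoint: percent growth. Below 10 = active.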 Values without a mark were called inactive. Activity calls are given as the source filed them.

Key:
Test in all cases: NCI-60 one-dose screen, 48 h (100 = growth as untreated, 0 = no growth, -100 = all killed)
Conditions in all cases: 10 µM unless noted
[1] = tested on: SR leukemia
[2] = tested on: RPMI-8226 leukemia
[3] = tested on: OVCAR-8 ovarian
[4] = tested on: OVCAR-5 ovarian
[5] = tested on: OVCAR-4 ovarian
[6] = tested on: SK-OV-3 ovarian
[7] = tested on: IGROV1 ovarian
[8] = tested on: OVCAR-3 ovarian
[9] = tested on: HS 578T breast
[10] = tested on: NCI/ADR-RES ovarian
[11] = tested on: T-47D breast
[12] = tested on: BT-549 breast
[13] = tested on: MDA-MB-435 melanoma
[14] = tested on: SW-620 colon
[15] = tested on: MCF7 breast
[16] = tested on: HCT-116 colon
[17] = tested on: HCC-2998 colon
[18] = tested on: KM12 colon

Row | Compound | growth [1] | growth [2] | growth [3] | growth [4] | growth [5] | growth [6] | growth [7] | growth [8] | growth [9] | growth [10] | growth [11] | growth [12] | growth [13] | growth [14] | growth [15] | growth [16] | growth [17] | growth [18]
1 | COc1cc(N2C(=O)[C@H](Cl)C2c2ccc(SC)cc2)cc(OC)c1OC (stereo partly specified) | 1.95% (active) | 3.63% (active) | 8.62% (active) | 70% | 48% | 20.4% | 27.8% | 3.77% (active) | 25.1% | -0.874% (active) | 49.1% | -9.33% (active) | -26.3% (active) | 24.3% | 12.4% | -17.2% (active) | 7.52% (active) | 14.4%
2 | Nc1cc(C(=O)O)cc(-n2c(O)c(C=C3N=c4ccccc4=N3)sc2=S)c1 | 121% | 100% | 103% | 99% | 101% | 99.9% | 86.8% | 106% | 103% | 103% | 95.2% | 103% | 103% | 96.8% | 94.5% | 99.4% | 99.3% | 103%
3 | CC(C)Cc1nc(Nc2ccccc2)[nH]c(=O)c1C#N | 34.2% | 25.1% | 64.4% | 84.9% | 36.8% | 60% | 71.4% | 30.8% | 36.2% | 62.9% | 40.8% | 39% | 70.6% | 70.3% | 53.4% | 54.7% | 38.1% | 50.6%
4 | Cc1cc(Cl)nc(N2CCN(CCNc3ccnc4cc(Cl)ccc34)CC2)n1 | -7.81% (active) | 13.5% | 61.5% | 66.6% | 40.1% | 56.9% | 61% | 60.7% | 76.8% | 45.2% | 19.5% | 47% | 50.2% | 45.3% | 26.8% | 25.3% | -3.07% (active) | 55.7%
5 | Clc1cccc(C2Cc3cnccc3-c3[nH]c4ccncc4c32)c1 (stereo unspecified) | 36.5% | 14.1% | 56.4% | 86.4% | 36.2% | 50.9% | 52.7% | 42.2% | 85% | 47.7% | 34.4% | 50.1% | 39.5% | 44.7% | 20.4% | 32.5% | 76.7% | 44.3%
6 | O=C1Nc2ccccc2/C1=N/N1C(=O)CN(CCCl)C1=O | 104% | 101% | 100% | 103% | 118% | 96.9% | 97.1% | 113% | 95.9% | 102% | 102% | 111% | 98.9% | 95.1% | 93.8% | 98.6% | 104% | 113%
7 | O=C1c2cccnc2C(=O)c2c1c(C(=O)OCCc1ccccn1)c1ccccn21 | -10.9% (active) | -27.2% (active) | -14% (active) | 9.08% (active) | 4.6% (active) | -66.5% (active) | -0.716% (active) | -16.1% (active) | -28.6% (active) | -26.4% (active) | -6.8% (active) | -35.2% (active) | -10.7% (active) | 2.3% (active) | -56.8% (active) | -48.3% (active) | -70.3% (active) | 4.35% (active)
8 | COc1ccc2c(c1)c(-c1nc(-c3ccc4ccccc4c3)cs1)cn2C | 49.9% | 102% | 95.3% | 91.6% | 94.3% | 93% | 85.9% | 96.2% | 97% | 98% | 58% | 89% | 70.1% | 73.4% | 30.8% | 87.9% | 99.5% | 67.4%
9 | CCC(C)(C)c1ccc(Nc2ccc(Nc3ccc(C(C)(C)CC)cc3)cc2)cc1 | 87.7% | 76.8% | 87.7% | 93.8% | 89.2% | 89.7% | 95.3% | 89.9% | 88.9% | 91.7% | 58.4% | 133% | 97.1% | 85.5% | 80% | 60.5% | 101% | 89.9%
10 | O=[N+]([O-])c1ccccc1Sc1ccccc1[N+](=O)[O-] | 104% | 95.4% | 102% | 93.1% | 95.9% | 90.9% | 105% | 92.4% | 95.8% | 96.2% | 81.5% | 100% | 103% | 110% | 108% | 94.9% | 97.5% | 92.6%
11 | Fc1ccc(/C=C/[C@@H]2C[C@@H](F)CCO2)cc1 | 61.1% | 67.6% | 98.4% | 89.7% | 119% | 102% | 103% | 113% | 84.8% | 103% | 101% | 100% | 97.9% | 90.2% | 91.3% | 82.2% | 60.6% | 105%
12 | CSc1nc(-c2ccco2)c(C#N)c(=O)n1C | 74.9% | 91.8% | 108% | 109% | 103% | 97% | 105% | 104% | 97% | 51.2% | 107% | 92.6% | 102% | 97% | 98% | 100% | 1.62% (active) | 103%
13 | O=C(O)CC(C(=O)O)/C(=C\c1ccccc1)c1ccccc1 (stereo unspecified) | 105% | 102% | 100% | 104% | 107% | 97.4% | 120% | 113% | 105% | 110% | 93.1% | 122% | 115% | 103% | 94.7% | 119% | 108% | 108%
14 | COc1ccc(C2[C@@H](Cl)C(=O)N2c2cc(OC)c(OC)c(OC)c2)cc1Cl (stereo partly specified) | 5.49% (active) | 9.34% (active) | 9.75% (active) | 64.4% | 56% | -0.0611% (active) | 33.5% | -2.62% (active) | 31% | 18% | 43.3% | -19.1% (active) | -20.7% (active) | 21.9% | 14.4% | -9.69% (active) | 22.8% | 16.3%
15 | CC1=Nc2cnc(Nc3ccc(N4CCCCC4)cc3)nc2Nc2ccccc21 | 34% | 34.3% | 77.2% | 82.7% | 52.2% | 104% | 63.3% | 94.9% | 84.5% | 62.6% | 46.9% | 42.5% | 89.7% | 96% | 72.5% | 59% | 106% | 54.9%
16 | COc1ccc(C2CC(c3ccccc3)=NN2C(=O)c2cc(OC)c(OC)c(OC)c2)cc1O (stereo unspecified) | 29.8% | -20.5% (active) | 24.4% | 60.1% | 42% | 54.9% | 3.37% (active) | 17% | 23.5% | -11.9% (active) | 70.9% | 39.7% | -7.61% (active) | 32.1% | 20.3% | 13.8% | -1.27% (active) | 26.3%
17 | Cc1ccc(NC(=O)c2sc3nc(C)c(C(O)c4ccccc4)cc3c2N)cc1 (stereo unspecified) | 1.92% (active) | 5.22% (active) | 18.6% | 34.6% | 46.1% | 14.7% | 28.4% | 5.7% (active) | 9.32% (active) | 7.94% (active) | 42.3% | 61.6% | -13.1% (active) | 23.1% | 19.2% | 13.7% | 12.1% | 16.8%
